Assay results taken from PubChem BioAssay.
For some assays here: Entries with a potency or affinity are not part of this list. Active and inactive are the calls of the source.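 How the source made its calls, unless noted: active means primary screen hit whose calcium fluorescence ratio, in both repeats, exceeds the weak agonist control mean by 3 SD; inactive means the rest.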

What was measured:
[1] = tested on: TRPC4 beta (transient receptor potential cation channel C4), mouse; experiment: activators of mouse TRPC4 channel, confirmation, cell-based, Fluo4 calcium, HEK293 TRPC4beta/mu-opioid, duplicates, 10 µM (AID 2426;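 active means fluorescence ratio normalized to control raised more than 50% in primary screen plus both repeat runs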;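 on activation: percent rise of integrated ratio over buffer wells lacking compound which define 0%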); details: Fluo4 calcium fluorescence, at 10 µM; hits give high values
[2] = tested on: transient receptor potential cation channel C4 beta (TRPC4), mouse; experiment: activators of mouse TRPC4 channel, confirmation, cell-based, second round, Fluo4, HEK293 TRPC4beta/mu-opioid, 1 µM (AID 2461;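 active means primary screen active and over 50% activation in each of two duplicate runs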;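 on activation: 0% = wells without test compound as baseline of integrated fluorescence ratio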); details: Fluo4 calcium fluorescence, at 1 µM; hits give high values
[3] = tested on: TRPC4 (transient receptor potential cation channel C4 beta), mouse; experiment: positive allosteric modulators of mouse TRPC4, confirmation, cell-based, second round, Fluo-4, HEK293 TRPC4beta/mu-opioid, 1 µM (AID 2554;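 active means primary screen hit whose fluorescence ratio, in both repeats, exceeds the weak agonist control mean by 3 SD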); details: DAMGO EC20, Fluo-4 calcium flux, at 1 µM; hits give high values
[4] = tested on: TRPC4 beta (transient receptor potential cation channel C4), mouse; experiment: positive allosteric modulators of mouse TRPC4, confirmation, cell-based, Fluo-4, HEK293 TRPC4beta/mu-opioid (AID 2555); details: DAMGO EC20, Fluo-4 calcium flux, at 10 µM; hits give high values
[5] = target: Short transient receptor potential channel 4 (Mus musculus) (UniProt Q9QUQ5); experiment: inhibitors of mouse TRPC4 channel, confirmation, cell-based, Fluo4, HEK293 TRPC4beta/mu-opioid (AID 2636;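 active means calcium signal cut by more than 3 SD below the full-agonist control yet still positive, in both repeats and the earlier primary screen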); details: DAMGO, Fluo4 calcium flux, at 10 µM; hits give high values
Chain of Short transient receptor potential channel 4 (Mus musculus) (Q9QUQ5 whole entry, looked up): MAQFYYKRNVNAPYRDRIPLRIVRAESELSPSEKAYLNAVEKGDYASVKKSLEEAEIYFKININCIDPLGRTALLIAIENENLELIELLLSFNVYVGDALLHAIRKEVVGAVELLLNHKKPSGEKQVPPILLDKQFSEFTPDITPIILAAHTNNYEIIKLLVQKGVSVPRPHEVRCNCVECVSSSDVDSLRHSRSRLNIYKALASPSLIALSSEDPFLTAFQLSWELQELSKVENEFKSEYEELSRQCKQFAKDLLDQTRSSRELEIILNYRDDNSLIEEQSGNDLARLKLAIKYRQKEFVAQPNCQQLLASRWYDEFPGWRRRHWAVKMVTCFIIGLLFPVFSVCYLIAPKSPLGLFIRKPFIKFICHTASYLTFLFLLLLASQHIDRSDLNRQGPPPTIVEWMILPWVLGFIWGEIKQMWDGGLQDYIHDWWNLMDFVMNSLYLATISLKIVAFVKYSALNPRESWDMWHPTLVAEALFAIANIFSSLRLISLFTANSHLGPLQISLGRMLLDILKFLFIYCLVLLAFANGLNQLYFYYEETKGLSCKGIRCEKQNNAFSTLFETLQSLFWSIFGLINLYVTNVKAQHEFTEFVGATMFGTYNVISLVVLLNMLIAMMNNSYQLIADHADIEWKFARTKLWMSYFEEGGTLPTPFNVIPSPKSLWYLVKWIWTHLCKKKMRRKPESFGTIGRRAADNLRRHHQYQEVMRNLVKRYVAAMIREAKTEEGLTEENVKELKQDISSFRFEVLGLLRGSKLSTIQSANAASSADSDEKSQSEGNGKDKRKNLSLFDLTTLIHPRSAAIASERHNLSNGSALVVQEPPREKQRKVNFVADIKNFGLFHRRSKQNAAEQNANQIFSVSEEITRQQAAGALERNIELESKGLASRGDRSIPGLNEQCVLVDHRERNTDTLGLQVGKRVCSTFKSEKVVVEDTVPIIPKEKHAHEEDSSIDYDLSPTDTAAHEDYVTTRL

[6] = target: Short transient receptor potential channel 4 (Mus musculus) (UniProt Q9QUQ5); experiment: inhibitors of mouse TRPC4 channel, confirmation, cell-based, second round, Fluo4, HEK293 TRPC4beta/mu-opioid, 1 µM (AID 2637;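 active means calcium signal ratio cut to more than 3 SD under the fully stimulated control mean yet still positive, in both repeats and the primary screen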); details: Fluo4 calcium flux, DAMGO, at 1 µM; hits give high values
[7] = target: Short transient receptor potential channel 4 (Mus musculus) (UniProt Q9QUQ5); experiment: TRPC4 positive allosteric modulators, dose response, cell-based, HEK293 TRPC4/mu-opioid, Fluo-4 calcium, EC20 DAMGO (AID 434941;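 active means earlier screen potentiator hit that boosts the TRPC4 ion channel at some dose, with a dose response; inactive means no potentiation, no dose response, or not a prior hit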;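 further: calcium entry triggered by an EC20 dose of DAMGO at the co-expressed mu-opioid receptor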)
[8] = target: Short transient receptor potential channel 4 (Mus musculus) (UniProt Q9QUQ5); experiment: mouse TRPC4 channel inhibitors, dose response, cell-based, HEK293 TRPC4/mu-opioid, Fluo-4 calcium (AID 434942;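 active means primary screen inhibitor hit that blocks the TRPC4 channel at some tested dose, yielding a dose curve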)
[9] = target: Short transient receptor potential channel 6 (Mus musculus) (UniProt Q61143); experiment: inhibition of mouse TRPC6 channel, confirmation, selectivity assay for TRPC4 inhibitor project, cell-based, HEK293, membrane potential dye, duplicate (AID 434948;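 active means active in primary screen and both duplicates, each dropping signal beyond three positive-control SD with fluorescence still positive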); details: HEK293 TRPC6, membrane potential dye fluorescence, at 10 µM, stimulated with maximal-effect acetylcholine; hits give high values
Chain of Short transient receptor potential channel 6 (Mus musculus) (Q61143 whole entry, looked up): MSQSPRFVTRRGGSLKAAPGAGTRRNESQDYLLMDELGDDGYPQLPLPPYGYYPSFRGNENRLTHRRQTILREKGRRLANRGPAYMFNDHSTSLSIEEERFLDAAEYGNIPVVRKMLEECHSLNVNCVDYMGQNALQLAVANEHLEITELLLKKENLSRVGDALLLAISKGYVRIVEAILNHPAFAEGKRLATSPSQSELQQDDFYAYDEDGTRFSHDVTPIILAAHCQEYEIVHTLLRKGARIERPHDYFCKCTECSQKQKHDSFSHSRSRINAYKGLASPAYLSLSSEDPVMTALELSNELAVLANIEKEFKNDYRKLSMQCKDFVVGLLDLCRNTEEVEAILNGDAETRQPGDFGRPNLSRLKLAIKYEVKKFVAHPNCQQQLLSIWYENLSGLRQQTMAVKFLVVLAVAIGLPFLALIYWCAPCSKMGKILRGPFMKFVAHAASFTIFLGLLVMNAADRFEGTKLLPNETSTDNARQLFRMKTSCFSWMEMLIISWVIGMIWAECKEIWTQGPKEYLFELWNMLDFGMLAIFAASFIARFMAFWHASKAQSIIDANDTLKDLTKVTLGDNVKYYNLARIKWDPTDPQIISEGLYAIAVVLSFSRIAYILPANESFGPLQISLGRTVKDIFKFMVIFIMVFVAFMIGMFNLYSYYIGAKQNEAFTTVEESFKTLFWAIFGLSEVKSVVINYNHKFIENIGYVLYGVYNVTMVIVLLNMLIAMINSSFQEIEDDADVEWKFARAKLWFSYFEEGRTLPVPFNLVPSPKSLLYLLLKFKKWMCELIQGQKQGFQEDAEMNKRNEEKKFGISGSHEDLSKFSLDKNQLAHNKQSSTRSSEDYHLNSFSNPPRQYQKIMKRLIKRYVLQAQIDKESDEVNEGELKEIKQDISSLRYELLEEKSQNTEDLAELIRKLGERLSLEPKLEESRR

[10] = target: Short transient receptor potential channel 6 (Mus musculus) (UniProt Q61143); experiment: activation of mouse TRPC6 channel, confirmation, selectivity assay for TRPC4 activator project, cell-based, HEK293, membrane potential dye, duplicate (AID 434950;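 active means membrane potential signal rise above negative control mean plus 3 SD in both duplicates, also active in the earlier TRPC4 screen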;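 on activation: 0% = buffer only wells and 100% = acetylcholine maximal-effect wells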); details: HEK293 TRPC6, membrane potential fluorescence, at 10 µM; hits give high values
[11] = target: Short transient receptor potential channel 6 (Mus musculus) (UniProt Q61143); experiment: TRPC6 potentiation by TRPC4 potentiator hits, confirmation, selectivity assay for TRPC4 potentiator project, HEK293 cells, membrane potential dye, duplicate (AID 434952;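 active means compound raising the membrane signal above positive-control mean plus 3 SD in both repeats, and a primary screen hit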); details: HEK293 TRPC6, membrane potential dye fluorescence, at 10 µM, maximal acetylcholine added after compound; hits give high values
[12] = target: Short transient receptor potential channel 4 (Mus musculus) (UniProt Q9QUQ5); experiment: calcium flux activators in TRPC4/5HT1a cells, counter-screen for TRPC4 activator project, cell-based, second counter screen, HEK293 TRPC4/5HT1a, Fluo-4 (AID 434977;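 active means calcium signal rise above buffer-control mean plus 5 SD in both duplicates, and also a hit in the primary screen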;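 on activation: plate controls were assay buffer for no effect and maximal serotonin response for full effect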); details: Fluo-4 calcium flux, at 10 µM; hits give high values
[13] = calcium flux inhibitors in TRPC4/5HT1a cells, confirmation, counter-screen for TRPC4 inhibitor project, cell-based, second counter screen, HEK293 TRPC4/5HT1a, Fluo-4 (AID 434978;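 active means primary screen active whose calcium signal fell more than 3 SD beyond the full-serotonin control mean in both duplicate plates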;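 further: serotonin given first at submaximal then at maximal dose after compound preincubation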); details: Fluo-4 calcium flux, at 10 µM, serotonin added to trigger calcium flux; hits give high values
[14] = tested on: TRPC4 (mouse), co-expressed with 5HT1a in HEK293; experiment: calcium flux potentiators in TRPC4/5HT1a cells, confirmation, counter-screen for TRPC4 potentiator project, cell-based, second counter screen, HEK293 TRPC4/5HT1a, Fluo-4 (AID 434979;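 active means signal rise over 3 SD above mean of control wells given weak agonist, in both repeats and first screen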); details: Fluo-4 calcium flux, at 10 µM, serotonin added at its EC20 dose; hits give high values
[15] = calcium flux activation in mu-opioid HEK293 cells, confirmation, counter-screen for TRPC4 activator project, cell-based, HEK293 mu-opioid receptor line (AID 449723;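 active means hit in primary screen, with calcium signal over 5 SD above buffer well mean in both duplicates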;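 further: counter screen cells carry the mu-opioid receptor alone and lack TRPC4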); details: Fluo-4 calcium fluorescence, at 10 µM; hits give high values
[16] = calcium flux enhancement in mu-opioid HEK293 cells, confirmation, counter-screen for TRPC4 allosteric potentiator project, cell-based, HEK293 mu-opioid receptor line (AID 449724;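 active means calcium signal rise more than 3 SD above the low-dose agonist control mean, in both duplicate plates and the primary screen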); details: Fluo-4 calcium flux, at 10 µM, compound added before EC20 DAMGO stimulus; hits give high values

CC1CC(C)CN(CCCNC(=O)c2csc3c2CCCCC3)C1 (configuration not stated)
inactive: outcome [2] | outcome [3] | outcome [4] | outcome [5] | outcome [6] | outcome [7] | outcome [8] | outcome [9] | outcome [11] | outcome [13] | outcome [14] | outcome [15] | outcome [16]
active: activation [1] 128% | activation [10] 87.5% | activation [12] 7.01%

O=C(NC(=S)NNC(=O)c1ccccc1[N+](=O)[O-])c1ccc(Br)cc1
active: activation [1] 141% | activation [10] 29% | activation [15] 15.6%
inactive: outcome [2] | outcome [3] | outcome [4] | outcome [5] | outcome [6] | outcome [7] | outcome [8] | outcome [9] | outcome [11] | outcome [12] | outcome [13] | outcome [14] | outcome [16]

O=C1S/C(=C\c2ccc(N3CCOCC3)o2)C(=O)N1Cc1c(F)cccc1Cl
active: activation [10] 280% | potentiation, percent of control [11] 191%
inactive: outcome [1] | outcome [2] | outcome [3] | outcome [4] | outcome [5] | outcome [6] | outcome [7] | outcome [8] | outcome [9] | outcome [12] | outcome [13] | outcome [14] | outcome [15] | outcome [16]

CCOC(=O)C1(CC2CCCCO2)CCN(Cc2cc(F)ccc2-n2cccn2)CC1 (configuration not stated)
active: activation [10] 76.5%
inactive: outcome [1] | outcome [2] | outcome [3] | outcome [4] | outcome [5] | outcome [6] | outcome [7] | outcome [8] | outcome [9] | outcome [11] | outcome [12] | outcome [13] | outcome [14] | outcome [15] | outcome [16]

CN(CCc1ccccn1)C(=O)CC1C(=O)NCCN1Cc1cccc(F)c1 (configuration not stated)
inactive: outcome [2] | outcome [3] | outcome [4] | outcome [5] | outcome [6] | outcome [7] | outcome [8] | outcome [9] | outcome [10] | outcome [11] | outcome [13] | outcome [14] | outcome [15] | outcome [16]
active: activation [1] 214% | activation [12] 60.9%

COC(=O)c1ccc(C(=S)NCC2(N(C)C)CCCCC2)cc1
inactive: outcome [2] | outcome [3] | outcome [4] | outcome [5] | outcome [6] | outcome [7] | outcome [8] | outcome [9] | outcome [11] | outcome [13] | outcome [14] | outcome [16]
active: activation [1] 181% | activation [10] 41% | activation [12] 22.2% | activation [15] 14.7%

CC(C)(C)C(=O)NC(=S)NNC(=O)c1sc2ccccc2c1Cl
active: activation [1] 323% | activation [2] 96% | activation [10] 36.5% | activation [12] 148% | activation [15] 136%
inactive: outcome [3] | outcome [4] | outcome [5] | outcome [6] | outcome [7] | outcome [8] | outcome [9] | outcome [11] | outcome [13] | outcome [14] | outcome [16]

CC1CC(C)CN(CCCNC(=O)c2ccc3c(c2)N(Cc2ccccc2)C(=O)c2ccccc2S3=O)C1 (configuration not stated)
active: activation [1] 106% | activation [2] 54% | activation [12] 23.8%
inactive: outcome [3] | outcome [4] | outcome [5] | outcome [6] | outcome [7] | outcome [8] | outcome [9] | outcome [10] | outcome [11] | outcome [13] | outcome [14] | outcome [15] | outcome [16]

CCCCCc1c(O)nc(SCCN(C)C)[nH]c1=O
inactive: outcome [2] | outcome [3] | outcome [4] | outcome [5] | outcome [6] | outcome [7] | outcome [8] | outcome [9] | outcome [10] | outcome [11] | outcome [13] | outcome [14] | outcome [15] | outcome [16]
active: activation [1] 63% | activation [12] 15.6%

S=C(NCCc1ccccn1)NC1CCCCC1
active: activation [1] 97% | activation [10] 24.5% | activation [12] 28.1%
inactive: outcome [2] | outcome [3] | outcome [4] | outcome [5] | outcome [6] | outcome [7] | outcome [8] | outcome [9] | outcome [11] | outcome [13] | outcome [14] | outcome [15] | outcome [16]

CC(C)C1CC(CCNCc2ccc3c(c2)OCO3)(c2ccccc2)CCO1 (configuration not stated)
active: activation [1] 96% | activation [10] 64% | activation [12] 5.88%
inactive: outcome [2] | outcome [3] | outcome [4] | outcome [5] | outcome [6] | outcome [7] | outcome [8] | outcome [9] | outcome [11] | outcome [13] | outcome [14] | outcome [15] | outcome [16]

CN(C)CCCN(C(=O)c1ccc(S(=O)(=O)N2CCc3ccccc32)cc1)c1nc2ccc(F)cc2s1
active: activation [1] 79%
inactive: outcome [2] | outcome [3] | outcome [4] | outcome [5] | outcome [6] | outcome [7] | outcome [8] | outcome [9] | outcome [10] | outcome [11] | outcome [12] | outcome [13] | outcome [14] | outcome [15] | outcome [16]

O=C(CC(=O)c1c(F)cccc1Cl)c1ccccc1O
active: activation [1] 157% | activation [10] 37% | activation [12] 98.7% | activation [15] 33.3%
inactive: outcome [2] | outcome [3] | outcome [4] | outcome [5] | outcome [6] | outcome [7] | outcome [8] | outcome [9] | outcome [11] | outcome [13] | outcome [14] | outcome [16]

CN1C2C=C(N(CCc3ccccc3)C(=O)c3ccc(Cl)cc3)CC1CC2 (configuration not stated)
active: activation [10] 50%
inactive: outcome [1] | outcome [2] | outcome [3] | outcome [4] | outcome [5] | outcome [6] | outcome [7] | outcome [8] | outcome [9] | outcome [11] | outcome [12] | outcome [13] | outcome [14] | outcome [15] | outcome [16]

COc1ccc(C(CNC(=O)Cc2ccc(-c3ccccc3)cc2)N(C)C)cc1 (configuration not stated)
active: activation [1] 192% | activation [2] 112% | activation [10] 56%
inactive: outcome [3] | outcome [4] | outcome [5] | outcome [6] | outcome [7] | outcome [8] | outcome [9] | outcome [11] | outcome [12] | outcome [13] | outcome [14] | outcome [15] | outcome [16]

COc1ccc(C(CNCC(O)COc2c(C)ccc(C)c2C)N(C)C)cc1 (configuration not stated)
inactive: outcome [1] | outcome [2] | outcome [3] | outcome [4] | outcome [5] | outcome [6] | outcome [7] | outcome [8] | outcome [9] | outcome [11] | outcome [12] | outcome [13] | outcome [14] | outcome [15] | outcome [16]
active: activation [10] 79%

CC1(C(=O)NC(=S)NNC(=O)c2ccncc2)CCCCC1
inactive: outcome [2] | outcome [3] | outcome [4] | outcome [5] | outcome [6] | outcome [7] | outcome [8] | outcome [9] | outcome [10] | outcome [11] | outcome [13] | outcome [14] | outcome [15] | outcome [16]
active: activation [1] 197% | activation [12] 101%
